# Vaccinia mCherry: qHTS for Stage-Specific Inhibitors of Vaccinia Orthopoxvirus: mCherry Reporter Primary qHTS; 310,000 compounds, 0.63% hits; Vaccinia virus mCherry reporter infection, fluorescence; Potency, µM (doses to about 36.5 µM), for inactives: top-dose activity change, negative = inhibition, most hits filed as inhibitors; calls by dose curve; tested in A549 cells; further: potency means the concentration at half of the fitted maximal effect; nearly all actives have a fitted effect of over 35% in size
# HCV inh: qHTS Assay for Inhibitors of Hepatitis C Virus (HCV); Huh7.5.1 HCVcc-Cre infection, luciferase reporter, 44 h; Potency, µM (doses to about 41.8 µM), without a hit: at the highest dose activity change, negative = inhibition, actives largely listed as inhibitors; 340,000 compounds, 3.4% hits; active means well fitted inhibition curve with a large enough effect; inconclusive means small, poorly fitted or top-dose-only effect, or another doubt; inactive means no such curve, though single readings can be large or run the other way; further: potency means the concentration at half of the fitted maximal effect
#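 Antiviral activity was scored by luciferase reporter output from cells infected with HCVcc-Cre (~0.5 moi) in presence of compound, 44 h infection period, cells seeded 1,000/well 4 h prior.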
# Vaccinia Venus: qHTS for Stage-Specific Inhibitors of Vaccinia Orthopoxvirus: Venus Reporter Primary qHTS | Vaccinia virus Venus reporter expression, fluorescence | Potency, µM (top dose mostly 36.5 µM), inactives show top-dose activity change, negative = inhibition, most hits filed as inhibitors | 330,000 compounds, 0.46% hits; calls by dose curve; tested in A549 cells; further: potency means the concentration at half of the fitted maximal effect; nearly all actives have a fitted effect of over 30% in size
# HCMV inh: qHTS Assay for inhibitors of the human cytomegalovirus (HCMV). HFF cells, HCMV-luciferase reporter, 72 h; hits give low values. activity change, negative = inhibition, % at 57.5 µM. 410,000 compounds, 4.5% hits; in the data active means activity change below about -60%; inconclusive means no clear call, values can overlap the other calls; inactive means above about -39%
#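 Screen run at 2 compound doses on HFFs infected with reporter HCMV, MOI 1 PFU/cell. Luciferase activity from cell lysates at 72 h post infection gave inhibition relative to buffer-only and Salinomycin wells.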
# MARV entry inh: qHTS for inhibitors of binding or entry into cells for Marburg Virus. AID 540276, 2011. 300,000 compounds, 1.8% hits. Potency, µM (top dose mostly 37.8 µM), for inactives: at the highest dose activity change, negative = inhibition, actives largely listed as inhibitors. Marburg virus pseudotyped entry inhibition, cell reporter; calls by dose curve; tested in HEK293 cells; further: potency means the concentration at half of the fitted maximal effect
# LASV entry inh: qHTS for Inhibitors of binding or entry into cells for Lassa Virus; Lassa virus pseudotype entry inhibition, cell reporter; Potency, µM (series often up to 37.9 µM), for the others: top-dose activity change, negative = inhibition, usual class: inhibitors; 300,000 compounds, 1.2% hits; AID 540256, 2011; calls by dose curve; tested in HEK293 cells; further: potency means the concentration at half of the fitted maximal effect; nearly all actives have a fitted effect of over 50% in size
# * = called active by the depositor; i = inactive; ? = inconclusive; / = not tested or not shown; ! = not active in a repeat; [ ] = another dose, or the depositor's remark. Only some compounds are listed: those with a hit (about 7.8% of all), similar ones and a draw of the others. On the % scale 0 is the no-effect control and ±100 the full control effect.
SMILES,Vaccinia mCherry,HCV inh,Vaccinia Venus,HCMV inh,MARV entry inh,LASV entry inh
CC(C)C[C@H]1C(=O)N2CCC[C@H]2[C@]2(O)O[C@](NC(=O)C3C=C4c5cccc6[nH]c(Br)c(c56)C[C@H]4N(C)C3)(C(C)C)C(=O)N12 (stereo not given in full),-15%,?,-29%,-26,/,/
Cc1ccc(S(=O)(=O)Nc2cc(Cl)c(O)cc2C)cc1,/,?,/,-70*,?,-12%
CCC1CCCCN1CCCNC(=O)c1csc2c1CCCCC2 (stereo not given),/,-1%,/,-31,/,/
O=C(OC[C@H]1O[C@@H](OC(=O)c2cc(O)c(O)c(OC(=O)c3cc(O)c(O)c(O)c3)c2)[C@H](OC(=O)c2cc(O)c(O)c(OC(=O)c3cc(O)c(O)c(O)c3)c2)[C@@H](OC(=O)c2cc(O)c(O)c(OC(=O)c3cc(O)c(O)c(O)c3)c2)[C@@H]1OC(=O)c1cc(O)c(O)c(OC(=O)c2cc(O)c(O)c(O)c2)c1)c1cc(O)c(O)c(OC(=O)c2cc(O)c(O)c(O)c2)c1,5.6µM*,11µM*,10µM*,/,/,/
COc1cccc(CSc2nc3cc(OC)c(OC)cc3c3nc(CCn4nc(C)cc4C)nn23)c1,-13%,/,-9%,0,13%[46.1 µM],8%[46.1 µM]
Cc1ccc2c(c1)CN(CCNC(=O)C(C)Oc1ccccc1)CC(C)O2 (stereo not given),-13%,/,-3%,/,/,/
CCOC(=O)c1cccn1C1C(=O)N(Cc2ccc(C(C)C)cc2)c2ccc(Cl)cc21 (stereo not given),/,/,/,-12,/,/
CCN(CC)S(=O)(=O)c1cc(NC(=O)CSc2nc3c(cc2C#N)C(=O)CC(C)(C)C3)ccc1C,-27%,?,-15%,-85*,?,?
COc1ccc(COn2nnc3ccc(S(=O)(=O)N4CCOCC4)cc32)cc1F,?,10µM*,?,-27,5%[46.1 µM],8%
COCCNc1nnc(SCC(=O)Nc2sc3c(c2C(=O)c2ccccc2)CCCC3)s1,-22%,2.5µM*,?,-86*,?,?
COc1ccc(CNc2cccc3[nH]c(C(F)(F)F)nc23)cc1,?,3.2µM*,-6%,-28,-18%[46.1 µM],20%[46.1 µM]
Cc1cc(C)cc(NS(=O)(=O)c2ccc(NC(=S)NC(=O)c3cccs3)cc2)c1,?,?,?,-34,12µM*,14µM*
OC(c1ccc(Cl)c(F)c1)c1ncc(-c2cccc3ccccc23)[nH]1 (stereo not given),4%,/,14%,?,/,/
Cc1c(C(=O)Nc2ccc3oc(-c4cccnc4)nc3c2)oc2ccccc12,/,?,/,-67*,-19%,18µM*
Cc1cccc(CN2C(=O)c3ccccc3Sc3ccc(C(=O)NCCCN4CCOCC4)cc32)c1,-23%,-10%,-14%,-64*!,/,-13%[46.1 µM]
CCCOc1ccc(C(=O)N(Cc2ccccc2Cl)C2CCS(=O)(=O)C2)cc1 (stereo not given),-15%,/,-2%,10,-23%[46.1 µM],11%[46.1 µM]
O=C(NC(=S)Nc1ccc(F)cc1)c1ccc2c(c1)OCCO2,/,?,/,-34,?,13µM*
Cc1ccc(Cl)cc1N1CCN(Cc2nnc(-c3ccc4c(c3)OCO4)o2)CC1,-9%,/,-10%,4,2%[46.1 µM],-14%[46.1 µM]
COc1ccccc1N1CCc2c(C)nc3c(OC)cccc3c21,/,?,/,/,?,-14%
COc1ccc(-c2cnc3c(NC=O)cc(-c4ccc(N(C)C)cc4)cn23)cc1OC,/,/,/,19,/,/
COc1ccc(NC(=O)COc2ccccc2Cc2ccccc2)cn1,-5%,?,-6%,-9,?,?
O=C(Nc1cccc(S(=O)(=O)N2CCCCC2)c1)c1ccc(S(=O)(=O)C(F)F)cc1,-22%,?,-28%,-64*,4.5µM*,?
CCN(CC)CCn1c2c(c(SCC(=O)Nc3nc(C)cs3)nc1=O)CCCC2,-13%,?,-8%,-80*,?,3%
Cc1ccc(C(=O)NCCc2nnc3n2CCN(Cc2cc(C)cc(C)c2)CC3)cc1,-14%,/,-10%,/,/,/
CCc1noc(C)c1C(=O)N1CCOc2ccc(CN3CCCC(C(=O)c4cccnc4)C3)cc2C1 (stereo not given),-4%,/,-17%,/,/,/
SMILES,Vaccinia mCherry,HCV inh,Vaccinia Venus,HCMV inh,MARV entry inh,LASV entry inh
O=C(CSc1nnc(-c2ccccc2)c(-c2ccccc2)n1)Nc1ccccc1Cl,4%,/,12%,-28,/,-5%[46.1 µM]
Clc1ccc(-c2ccc(CN3CCCCC3)o2)cc1,/,-25%,/,7,/,/
CCc1ccc2c(COC(=O)c3n[nH]c4ccccc34)cc(=O)oc2c1,-29%,10µM*,?,94,?,-21%
Cc1ccc(-c2csc3ncnc(N4CCN(c5ccccc5O)CC4)c23)cc1,?,?,-5%,-38,?,?
Cc1ccc(NC(=O)Cn2c(=O)oc3cc(S(=O)(=O)N4CCCCC4)ccc32)c(Cl)c1,-25%,/,-14%,-35,-21%[46.1 µM],/
Cc1ccc(-n2ncc3c(N4CCCCCC4)ncnc32)cc1C,11%,/,7%,-98*,/,22%[46.1 µM]
COc1ccc(C(=O)N/N=C\c2coc3ccc(Cl)cc3c2=O)cc1,/,-24%,/,-63*,/,/
CS(=O)(=O)c1ccc(C2=C(c3ccccc3)C(=O)OC2)cc1,-2%,7.1µM*,-12%,3,/,/
CCCCNc1ccc(/C=C2\C=Cc3ccccc32)cc1,18%,/,6%,/,/,/
COc1ccc(-n2nc(C#N)c(Cl)cc2=O)cc1,11µM*,?,10µM*,-101*,3.2µM*,?
Cc1cc2oc(C(=O)Nc3cccc(-c4nc5ccccc5o4)c3)c(C)c2cc1Cl,-11%,/,11%,11,-1%[46.1 µM],?
CCOc1ccc(CCNC(=O)CCc2c(C)nc3c(-c4ccccc4)c(C)nn3c2C)cc1OCC,-8%,/,-18%,37,14%[46.1 µM],28%[46.1 µM]
Cc1ccccc1C1=NC(C)(CC(=O)NCCOc2ccccc2)ON1C (stereo not given),/,/,/,-8,/,/
CC(C)c1ccc(NC(=O)c2ccc(F)c(S(=O)(=O)N3CCN(c4ccccc4F)CC3)c2)cc1,-2%,/,-28%,-37,/,20%[46.1 µM]
CC(=O)Nc1ccc(OCC(O)Cn2c3ccccc3c3ccccc32)cc1 (stereo not given),-13%,?,-17%,-23,?,-5%
COc1ccc(OC)c(-c2csc(NC(=O)Cc3cccs3)n2)c1,-6%,?,-25%,34,-8%,0.32µM*
COc1cc(C(=O)Nc2ccc(S(=O)(=O)NC(C)(C)C)cc2)cc(OC)c1OC,/,13µM*,/,62,0%,-1%
CC(=O)Nc1ccc2nc(-c3ccccn3)[nH]c2c1,?,3%,?,49,10%,?
Cc1ccccc1C(=O)Nc1ccnn1C1CCN(C(C)Cc2ccccc2F)CC1 (stereo not given),/,10µM*,/,-13,/,/
COc1ccc(NC(=O)C2CCC(CNS(=O)(=O)c3cccc4nsnc34)CC2)cc1OC (stereo not given),?,/,-25%,-7,13%[46.1 µM],-3%[46.1 µM]
COc1ccc(S(=O)(=O)N2CCN(C(=O)c3cc(-c4ccc(Br)cc4)n[nH]3)CC2)cc1OC,-20%,?,?,-72*!,?,10µM*
Cc1cc(NC(=O)C2CCCCC2)n(-c2nc3ccccc3[nH]2)n1,/,4.5µM*,?,38,0%[46.1 µM],?
CC(Oc1ccc(Br)cc1)C(=O)NC1CCN(Cc2ccccc2)CC1 (stereo not given),-4%,?,-16%,-28,13µM*,-31%

# Screens as filed in PubChem BioAssay.
